USP8 block: inhibitors of human USP8 deubiquitinase; purified USP8, Ub-rhodamine cleavage fluorescence, 30 min; inhibition, % at 20 µM; hit rate 4.2% among 47,000; AID 1645853, 2021
UCHL1 inh: inhibitors of human UCHL1 deubiquitinase; Ubiquitin carboxyl-terminal hydrolase isozyme L1 (Homo sapiens), P09936; purified UCHL1, Ub-rhodamine cleavage fluorescence; inhibition, % at 20 µM; hit rate 0.2% among 47,000
Target sequence (P09936 whole entry, looked up): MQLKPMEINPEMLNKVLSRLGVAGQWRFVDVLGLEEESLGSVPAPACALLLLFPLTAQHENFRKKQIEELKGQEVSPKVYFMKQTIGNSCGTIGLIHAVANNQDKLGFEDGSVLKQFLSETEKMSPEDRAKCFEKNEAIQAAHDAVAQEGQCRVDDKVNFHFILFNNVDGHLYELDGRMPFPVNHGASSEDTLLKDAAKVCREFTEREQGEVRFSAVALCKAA
USP10 inh: inhibitors of human USP10 deubiquitinase; Ubiquitin carboxyl-terminal hydrolase 10 (Homo sapiens), Q14694; purified USP10, Ub-rhodamine fluorescence, 60 min; inhibition, % at 20 µM; hit rate 1.1% among 47,000
USP7 block: inhibitors of human USP7 deubiquitinase; Ubiquitin carboxyl-terminal hydrolase 7 (Homo sapiens), Q93009; inhibition, % at 20 µM; hit rate 0.3% among 47,000; purified USP7, Ub-rhodamine cleavage fluorescence
A number is an active result; n = inactive; x = no result given. This is a sample that favours compounds with a hit; in the whole collection about 5% have one here. No stated cut-off is given here; in the data, active means inhibition above about 30%; inactive means the rest.

SMILES | USP8 block | UCHL1 inh | USP10 inh | USP7 block
Cc1cc(C(Nc2ccccn2)c2ccc(Cl)cc2)c(NC(=O)c2ccco2)s1 (stereo unspecified) | 35.2 | n | n | n
O=C(NCc1cccc(Cl)c1)c1ccc(-c2nnc(-c3ccccc3)o2)cc1 | 93 | n | n | n
COc1ccc(OC)c(NC(=O)Cn2cnc3c(c(C)c(C)n3-c3ccccc3)c2=O)c1 | 32 | n | n | n
Cc1ccc([N+](=O)[O-])cc1S(=O)(=O)Nc1cc2sc(=O)oc2c2ccccc12 | 89 | n | 37 | n
O=C(COc1ccccc1)Nc1cnc(-c2ccccc2)nc1 | n | n | n | n
Cc1ccc(CS(=O)(=O)c2cn(CC(=O)NCCC3=CCCCC3)c3ccccc23)cc1 | n | n | n | n
CCCCCCCCCCCCCCCc1cc(O)cc(O)c1C(=O)O | n | n | 62.6 | n
O=C(CSc1ccccc1)Nc1cccc2nsnc12 | 53 | n | n | n
CN(C)CCN1[C@H]2CCN(C(=O)C3CC3)CC[C@@H]2Oc2ccccc2S1(=O)=O | n | n | n | n
O=C(Nc1ccc(Cl)cc1)C1CCCN(c2ncccn2)C1 (stereo unspecified) | 33 | n | n | n
O=C(Cn1c(=O)n(CCC(=O)NC2CCCC2)c(=O)c2ccccc21)Nc1ccccc1F | n | n | n | n
COc1ncccc1C(=O)N1CCC(c2ccnc3cc(C)nn23)CC1 | n | n | n | n
CCCn1c(-c2ccc(CC)cc2)cn2c(-c3ccccc3)c(-c3ccccc3)nc12 | 87 | n | n | n
O=C1CC(O)C(O)c2cccc(O)c21 (stereo unspecified) | 76 | n | n | n
N#Cc1c(N)nc2c(c1-c1ccccc1)CCc1ccccc1-2 | n | n | n | n
COc1ccc(C)cc1NC(=O)COc1ccc2c(c1)OCO2 | 37 | n | n | n
COc1cnc(CSc2ccccc2)cc1OCC(=O)Nc1ccc(F)cc1F | n | n | n | n
O=C(Oc1ccc2c(c1)OCO2)C(c1ccccc1)c1ccccc1 | 31.3 | n | n | n
COC(=O)c1ccc(NC(=O)/C=C/c2ccc(F)cc2)cc1 | 96 | n | 44 | x
Cc1nn(-c2ccccc2)c2nc(C(F)(F)F)[nH]c(=O)c12 | n | n | n | n
N#CC1(c2ccccc2Cl)C(=O)Nc2ccccc21 (stereo unspecified) | n | n | n | n
Cc1cc(=O)nc2c3ccccc3n(CC(=O)NCCCN3CCCCCC3)n12 | n | n | n | n
O=C(COc1ncnc2sc3c(c12)CCCC3)Nc1ccc2c(c1)OCO2 | n | n | 31 | n
CSc1ccc(CNC(=O)Cn2c(=O)[nH]c3c(-c4ccccc4)c[nH]c3c2=O)cc1 | 73 | n | n | n
CCOC(=O)C1CCCN(Cc2cc(=O)oc3cc(C)c(C(C)C)cc23)C1 (stereo unspecified) | n | n | n | n
SMILES | USP8 block | UCHL1 inh | USP10 inh | USP7 block
O=C(Nc1cccc(F)c1)C1CCCN(c2nnc3ccccn23)C1 (stereo unspecified) | n | n | n | n
COc1cccc(C(=O)Nc2ccc(SC(C(=O)Nc3ccccc3)c3ccccc3)cc2)c1 (stereo unspecified) | n | n | n | n
COc1ccc(-c2csc3ncnc(NCCN4CCN(C)CC4)c23)cc1 | n | n | n | n
Cc1cccc(C(=O)N2CCc3cc(-c4nc(NC(=O)C5(c6ccc(Cl)cc6)CCC5)sc4C)ccc32)c1 | 33.5 | n | n | n
COc1ccc(CCNC(=O)c2ccc3c(c2)SC2=NS(=O)(=O)CCN23)cc1 | 35 | n | n | n
Cc1ccc2[nH]c3c(=O)n(Cc4cccnc4)cnc3c2c1 | n | n | n | x
O=C(CCc1ccccc1)Nc1cc(F)c2nc(N3CCCCC3)ccc2c1 | 70 | n | n | n
Cc1nc(C2CN(Cc3ccc4c(c3)OCCO4)CCO2)cc(=O)[nH]1 (stereo unspecified) | n | n | n | n
O=C(Nc1nc2ccc(F)cc2s1)c1cc(Cl)sc1Cl | 70 | n | n | n
O=C(COc1ccc(Cl)cc1)Nc1ccc(-c2cn3cccnc3n2)cc1 | 53 | n | n | n
Cc1cccc(-c2nnc(SCc3noc(CCC(=O)Nc4ccc(F)cc4)n3)o2)c1 | n | n | n | n
CC1(C)c2[nH]c3ccccc3c2C[C@@H]2C(=O)N(C3CCCCC3)CC(=O)N21 | 31 | n | n | n
CCOC(=O)c1ccccc1NC(=O)CCc1nnc2ccc(N3CCC(C)CC3)nn12 | n | n | n | n
Cc1ccc(C(=O)/C=C/c2ccc3c(c2)OCCO3)c(OCc2ccccc2)c1 | n | n | n | n
Cc1ccn2cc(-c3ccc(NC(=O)C(C)Oc4ccccc4)cc3)nc2n1 (stereo unspecified) | 40 | n | n | n

Source: PubChem BioAssay (Buhrlage Lab, Dana-Farber Cancer Institute and Novartis Institutes for BioMedical Research (Cambridge, Mass))
